A selection: hits, their analogues and other compounds. The true share with any hit is near 2.4%.
MEKK2wt PB1 HTS: raises or lowers MEK5 binding to wildtype human MEKK2 PB1 domain; Q9Y2U5; bead flow cytometry, Alexa488-MEK5 binding to MEKK2 WT; actives lie on both sides; binding response (% of control), % at 10 µM; actives 1.1% (n = 290,000); AID 1531; in the data active means binding response below about 67% or above about 130%
MEKK2mut PB1 HTS: signal of MEK5 binding to mutant human MEKK2 PB1 domain; bead flow cytometry, Alexa488-MEK5 binding to MEKK2 mutant; percent response, % at 10 µM; actives 0.35% (n = 290,000); AID 1530; in the data active means percent response above about 24%, passing the limit was not always enough
MEKK3 PB1 HTS: raises or lowers MEK5 binding to the human MEKK3 PB1 domain; actives 1.4% (n = 290,000); bead-based flow cytometry, Alexa488-MEK5 binding to MEKK3; actives lie on both sides; 0 = blocked by unlabeled MEK5, 100 = vehicle; binding response (% of control), % at 10 µM; Q99759;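 active means binding response more than 3 SD above or below the average of its plate-row segment, actives on both sides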;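 further: Alexa488 bead fluorescence after subtracting the streptavidin-only scavenger bead signal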
Target sequence (Q99759 whole entry, looked up, the tested form may be a part): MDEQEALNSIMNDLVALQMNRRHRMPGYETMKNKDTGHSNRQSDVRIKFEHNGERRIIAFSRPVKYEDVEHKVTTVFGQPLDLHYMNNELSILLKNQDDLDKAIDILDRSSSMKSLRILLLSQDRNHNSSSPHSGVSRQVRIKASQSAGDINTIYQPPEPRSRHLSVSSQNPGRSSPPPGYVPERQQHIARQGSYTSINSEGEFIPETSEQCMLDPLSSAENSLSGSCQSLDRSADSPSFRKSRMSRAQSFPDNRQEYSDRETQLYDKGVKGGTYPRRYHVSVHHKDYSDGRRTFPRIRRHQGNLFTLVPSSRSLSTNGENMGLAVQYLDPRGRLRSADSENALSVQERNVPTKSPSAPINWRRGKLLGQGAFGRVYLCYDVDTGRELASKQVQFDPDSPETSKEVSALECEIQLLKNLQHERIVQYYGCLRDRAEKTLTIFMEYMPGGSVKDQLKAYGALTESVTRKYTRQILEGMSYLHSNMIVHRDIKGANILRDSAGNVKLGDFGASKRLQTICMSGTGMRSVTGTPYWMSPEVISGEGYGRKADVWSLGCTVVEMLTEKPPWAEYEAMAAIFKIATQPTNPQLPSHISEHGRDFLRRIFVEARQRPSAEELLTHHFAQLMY
Arbovirus inh: blocks arbovirus infection; actives 0.37% (n = 200,000); inhibition, % at 10 µM; arbovirus infection cell-based antiviral screen; AID 1251; in the data active means inhibition above about 30%
Pf gamet viab: inhibitors of late stage P. falciparum gametocyte viability. P. falciparum stage V gametocytes, ATP luminescence, 24 h. inhibition, % at 10.9 µM. actives 0.065% (n = 150,000). AID 743093;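 active means inhibition above the mean plus 3 SD of compounds within the control limits, set per campaign, cut at about 38% in these data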;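 further: 0% = DMSO wells and 100% = medium only without gametocytes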
MEKK2wt confirm: raises or lowers MEK5 binding to wildtype human MEKK2, retest | bead flow cytometry, Alexa488-MEK5 binding to MEKK2 WT; actives lie on both sides | actives 2.4% (n = 5,900) | binding response (% of control), % at 10 µM | shares compounds with MEKK3 PB1 HTS; in the data active means binding response below about 16% or above about 210%; inactive means in between
MEKK2mut confirm: signal of MEK5 binding to mutant human MEKK2, retest | shares compounds with MEKK3 PB1 HTS | bead flow cytometry, Alexa488-MEK5 binding to MEKK2 mutant | percent response, % at 10 µM | actives 2% (n = 5,900) | AID 1893; in the data active means percent response mostly above about 71%, no sharp cut-off; inactive means mostly below about 38%;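 further: higher means compound restores mutant binding toward wildtype level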
MEKK3 confirm: confirmation of inhibitors of MEK5 binding to human MEKK3. bead flow cytometry, Alexa488-MEK5 binding to MEKK3; stronger effect = lower value. binding response (% of control), % at 10 µM. actives 1.8% (n = 5,900). shares compounds with MEKK3 PB1 HTS. AID 1894;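 active means binding response below 72% of control, or above a set upper limit, though filed actives all read lower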;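 further: 100% = DMSO only wells and 0% = binding blocked by excess unlabeled MEK5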
Starred values were filed as active, the others as inactive; nt = no result shown; [ ] = remark or other dose.

SMILES	MEKK2wt PB1 HTS	MEKK2mut PB1 HTS	MEKK3 PB1 HTS	Arbovirus inh	Pf gamet viab	MEKK2wt confirm	MEKK2mut confirm	MEKK3 confirm
CCCCC1(C)Cc2ccccc2C(=S)N1 (centres undefined)	2.0*[inhibitor]	-16.0	2.0*[inhibitor]	9.4	nt	108.0	2.0	103.0
CCOC(=O)c1nc(N/N=C/c2ccccc2)sc1Br	101.0	1.0	102.0	nt	-1.3	nt	nt	nt
COC(=O)c1ccc(NC(=O)COc2ccc([N+](=O)[O-])cc2)cc1	100.0	0.0	98.0	nt	1.1	nt	nt	nt
O=C(c1cnn(C(=O)c2cccc(S(=O)(=O)N3CCOCC3)c2)c1)c1ccccc1O	97.0	-5.0	99.0	7.2	-14.1	nt	nt	nt
O=C(NCc1cccc(Br)c1)C1CC(c2ccc(C(F)(F)F)cc2)=NO1 (centres undefined)	102.0	3.0	106.0	nt	8.3	nt	nt	nt
CCSc1nnc(-c2sc3nnc(-c4ccccc4)c(-c4ccccc4)c3c2N)o1	70.0*[inhibitor]	-14.0	96.0	-5.7	nt	76.0	-18.0	96.0
CCCCCCCNC(=O)C1(CC2CC(c3ccc(Cl)cc3)=NO2)CCN(C(=O)Cc2ccc(F)cc2)CC1 (centres undefined)	98.0	2.0	101.0	nt	nt	nt	nt	nt
COc1ccc(CNC(=O)C2CC(c3cccc(OC)c3)=NO2)cc1 (centres undefined)	89.0	-4.0	82.0*[inhibitor]	-4.4	nt	103.0	0.0	102.0
CC(=O)c1ccc(N2CCN(C(=S)NCc3ccco3)CC2)cc1	53.0	-16.0	46.0*[inhibitor]	-1.3	-24.9	93.0	-27.0	92.0
CCc1ccc(C2=NN(CCC(=O)NC3CC3)C(=O)CC2)cc1	106.0	0.0	144.0*	-4.7	nt	98.0	-12.0	101.0
O=c1cc(O)c2sc3nc(-c4ccccc4)cc(C(F)(F)F)c3c2[nH]1	95.0	0.0	8.0*[inhibitor]	8.6	-1.0	101.0	4.0	104.0
CCN(Cc1ccccc1)S(=O)(=O)c1ccc(C(=O)N(CCCN(C)C)c2nc3c(F)cccc3s2)cc1	190.0*	43.0*	110.0	nt	nt	203.0	39.0	106.0
O=c1cc(N2CCOCC2)c2ccccc2o1	105.0	7.0	97.0	6.3	nt	nt	nt	nt
O=C1CN(C(=O)COc2ncnc3ccccc23)c2ccccc2N1	99.0	15.0	101.0	-3.8	11.8	nt	nt	nt
COc1ccc2[nH]c3c(N4CCc5ccccc5C4)ncnc3c2c1	189.0*	47.0	127.0	nt	-7.3	130.0	15.0	103.0
CC(Sc1nc(-c2ccccc2)cs1)C(=O)Nc1ccc(Cl)cn1 (centres undefined)	111.0	1.0	149.0*	4.3	16.2	110.0	-1.0	105.0
Cc1cc(NC(=O)c2ccccc2Cl)no1	59.0	-30.0	35.0*[inhibitor]	-2.3	nt	106.0	-1.0	99.0
COc1cc(C2/C(=C(\O)c3ccc4c(c3)CC(C)O4)C(=O)C(=O)N2CCN2CCOCC2)cc(OC)c1OC (centres undefined)	114.0	10.0	105.0	nt	nt	nt	nt	nt
CCOC(=O)c1cnn(CCOC(=O)C(C)(C)C)c1NC(=O)C(C)(C)C	0.0*[inhibitor]	-25.0	2.0*[inhibitor]	3.4	-0.2	98.0	-6.0	101.0
COc1cc(/C=N/NC(=S)Nc2cccc(C(=O)O)c2)ccc1O	111.0	2.0	143.0*	-7.7	-30.1	102.0	9.0	102.0
O=c1c2cc(Cl)ccc2[nH]c(=S)n1Cc1ccccn1	103.0	0.0	151.0*	3.5	nt	106.0	-2.0	102.0
COc1ccc([N+](=O)[O-])cc1NC(=O)c1ccc(C)o1	109.0	1.0	187.0*	-14.3	10.5	96.0	-1.0	95.0
O=C(NCCN1C(=O)S/C(=C\c2ccc(OC(F)F)cc2)C1=O)c1cnccn1	96.0	-1.0	100.0	-19.3	6.4	nt	nt	nt
COc1ccc([C@H]2/C=C\CN(S(=O)(=O)c3ccc4ccccc4c3)[C@@H](C)C(=O)N2Cc2ccc(F)cc2)cc1	99.0	1.0	102.0	nt	24.7	nt	nt	nt
CC(C)c1ccc(NC2CCCN(C(=O)CN3C(=O)CSC3=O)C2)cc1 (centres undefined)	101.0	1.0	105.0	nt	nt	nt	nt	nt
SMILES	MEKK2wt PB1 HTS	MEKK2mut PB1 HTS	MEKK3 PB1 HTS	Arbovirus inh	Pf gamet viab	MEKK2wt confirm	MEKK2mut confirm	MEKK3 confirm
Cc1cccc(NC(=O)Cn2c([N+](=O)[O-])cnc2C)c1C	112.0	1.0	136.0*	-6.8	nt	104.0	0.0	104.0
O=C(CCS(=O)(=O)c1ccc(Cl)cc1)Nc1ccc(N2CCOCC2)cc1	100.0	3.0	98.0	nt	6.2	nt	nt	nt
COc1ccc(-c2nnn(CC(=O)NCc3ccccc3)n2)cc1OC	96.0	0.0	84.0	-14.7	nt	nt	nt	nt
COc1ccc(CCN(Cc2cccs2)S(=O)(=O)c2ccc(S(=O)(=O)N3CCCCCC3)cc2)cc1OC	115.0	11.0	102.0	-9.1	-8.4	nt	nt	nt
CCCOc1cccc(C(=O)NC(=S)Nc2ccc(N3CCN(C)CC3)cc2)c1	152.0*	46.0	103.0	4.1	-10.5	147.0	12.0	106.0
CCN(CCCNC(=O)CCn1c(=O)[nH]c2ccccc2c1=O)c1cccc(C)c1	105.0	5.0	104.0	-2.2	nt	nt	nt	nt
CN(C)CCCNc1cc(-c2ccccc2)nc2cc(-c3cccc(F)c3)nn12	192.0*	40.0*	108.0	nt	-7.8	179.0	35.0	105.0
COc1ccc(CSc2n[nH]c(C)n2)cc1[N+](=O)[O-]	106.0	4.0	130.0*	-5.6	nt	-3.0*[inhibitor]	-5.0	94.0
CCCN1C(=O)/C(=C/c2c(NCCCOC(C)C)nc3c(C)cccn3c2=O)SC1=S	71.0	-4.0	94.0	7.7	nt	nt	nt	nt
COc1ccc(C(=O)N2CCCC(Nc3ccc(F)cc3)C2)c(OC)c1 (centres undefined)	109.0	8.0	106.0	nt	nt	nt	nt	nt
COc1ccc(-c2csc(N(CCCN(C)C)C(=O)c3ccccc3Cl)n2)cc1	138.0*	28.0*	107.0	nt	nt	167.0	70.0*	102.0
CC(Sc1ccccc1)C(=O)NN=C1CCCCCCC1 (centres undefined)	106.0	4.0	103.0	1.3	-5.0	nt	nt	nt
CCOC(=O)N1CCN(C(=O)CSc2nc(-c3cccc(C)c3)ns2)CC1	134.0*	10.0	147.0*	9.1	nt	106.0	12.0	106.0
COCCCn1c(SCC(=O)Nc2ccc(C(C)=O)cc2)nc2ccccc2c1=O	48.0	-19.0	39.0*[inhibitor]	3.8	8.3	105.0	3.0	102.0
O=C(NCc1ccco1)c1ccc(=O)[nH]n1	90.0	-11.0	82.0*[inhibitor]	9.8	-11.1	117.0	1.0	103.0
O=C(NCCc1cnn(-c2ccccc2)c1)c1cc(COc2c(F)cccc2F)on1	94.0	-10.0	92.0	-32.0	8.1	nt	nt	nt
CC(NC(=O)/C=C/c1ccco1)c1nc2ccccc2n1Cc1ccccc1F (centres undefined)	107.0	1.0	135.0*	-2.1	-20.7	76.0	-10.0	76.0
COC(=O)CNC(=O)Cn1ccc2ccccc2c1=O	107.0	3.0	109.0	9.7	17.1	nt	nt	nt
COc1ccc(S(=O)(=O)N(CCC(N)=O)Cc2ccco2)cc1OC	54.0	-21.0	50.0*[inhibitor]	nt	16.4	104.0	2.0	103.0
O=C(NNc1cccc([N+](=O)[O-])c1)/C(=C\c1cccnc1)NC(=O)c1ccccc1	98.0	5.0	102.0	nt	-28.5	nt	nt	nt
CCCc1[nH]n(-c2ccc([N+](=O)[O-])cc2)c(=O)c1C(C)=NCc1ccncc1	98.0	4.0	109.0	nt	-5.8	nt	nt	nt
CCCC(=O)Nc1ccccc1-c1nnc(SCC)[nH]c1=O	104.0	-2.0	104.0	nt	0.8	nt	nt	nt

High-throughput results deposited in PubChem by several laboratories.
